Most compounds without a hit are left out; they make up all but 4.2% or so of the library.
BJeLR lethal – MLPCN primary cell-based screen for lethality selective to Ras in HRASV12 cells; BJeLR (HRASV12) viability, CellTiter-Glo ATP luminescence, 48 h; inhibition, % (no concentration beside the values); 300,000 compounds, 0.17% hits; AID 1554, 2009; in the data active means inhibition above about 50%
GDH-TPI counter-1 – GDH-TPI coupling enzyme inhibitors, primary screen, artefact control for M. tuberculosis FBA inhibitor project, biochemical, absorbance, full deck; GDH-TPI coupled enzyme counterscreen, NADH absorbance; inhibition, % at 4.8 µM; 360,000 compounds, 1.2% hits; in the data active means inhibition above about 30%;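 further: 0% = DMSO wells and 100% = wells lacking the enzyme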
PrPC TRFRET – inhibitors of human cell surface prion protein PrPC, primary screen, cell-based, TR-FRET; Major prion protein (Homo sapiens), P04156; TR-FRET read-out; inhibition, % at 13.8 µM; 370,000 compounds, 0.43% hits; in the data active means inhibition above about 24%; further: 0% = median of the test wells and 100% = reference compound wells
Mtb FBA inh – Mtb FBA enzyme inhibitors, primary screen, biochemical, fluorescence, strain H37Rv | 360,000 compounds, 2.3% hits | inhibition, % at 1 µM | purified M. tuberculosis FBA, fluorescence read-out | Fructose-bisphosphate aldolase (Mycobacterium tuberculosis (strain ATCC 25618 / H37Rv)), … | AID 588726, 2011;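 further: 0% = vehicle and 100% = reference inhibitor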
RecA splice inh – Mtb RecA intein splicing inhibitors, primary screen, biochemical, fluorescence, HTS; Protein RecA (Mycobacterium tuberculosis (strain ATCC 25618 / H37Rv)), P9WHJ3; cell-free RecA intein splicing; inhibition, % (concentration not given with the values); 290,000 compounds, 0.75% hits; in the data active means inhibition above about 30%;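 further: 0% = vehicle wells and 100% = reference inhibitor control wells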
Target sequence (P9WHJ3 whole entry, looked up, canonical isoform): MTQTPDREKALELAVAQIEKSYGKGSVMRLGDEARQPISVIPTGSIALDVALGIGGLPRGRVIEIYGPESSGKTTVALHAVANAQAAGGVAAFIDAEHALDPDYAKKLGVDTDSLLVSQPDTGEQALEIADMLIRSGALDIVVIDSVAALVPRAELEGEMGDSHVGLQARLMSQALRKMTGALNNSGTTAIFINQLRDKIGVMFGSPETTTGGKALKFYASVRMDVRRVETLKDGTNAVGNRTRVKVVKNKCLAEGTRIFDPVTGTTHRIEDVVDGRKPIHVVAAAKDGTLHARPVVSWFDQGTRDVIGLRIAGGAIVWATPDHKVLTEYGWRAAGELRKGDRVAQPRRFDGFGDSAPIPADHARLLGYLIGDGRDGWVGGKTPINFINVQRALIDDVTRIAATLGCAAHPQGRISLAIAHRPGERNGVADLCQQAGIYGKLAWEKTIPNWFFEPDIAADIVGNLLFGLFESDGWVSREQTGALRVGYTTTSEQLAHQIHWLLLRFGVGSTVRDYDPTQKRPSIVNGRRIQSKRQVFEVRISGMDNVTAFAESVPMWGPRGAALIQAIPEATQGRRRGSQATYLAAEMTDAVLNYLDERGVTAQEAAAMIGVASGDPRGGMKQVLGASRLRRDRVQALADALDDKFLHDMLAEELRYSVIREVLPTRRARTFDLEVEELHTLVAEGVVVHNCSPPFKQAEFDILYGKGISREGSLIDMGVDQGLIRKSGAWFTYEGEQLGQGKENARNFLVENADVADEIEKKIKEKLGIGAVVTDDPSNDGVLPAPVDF
Mtb FBA inh conf – M. tuberculosis aldolase blockers, biochemical, fluorescence, strain H37Rv, confirmation; purified M. tuberculosis FBA, fluorescence read-out; inhibition, % at 1 µM; AID 651616, 2012; shares compounds with Mtb FBA inh; 5,600 compounds, 78% hits;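 further: 0% = vehicle wells and 100% = reference inhibitor wells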
GDH-TPI counter-2 – GDH-TPI coupling enzyme inhibitors, artefact control for M. tuberculosis FBA inhibitor project, biochemical, fluorescence, high throughput | shares compounds with Mtb FBA inh | GDH-TPI coupled enzyme counterscreen | inhibition, % at 1 µM | 5,600 compounds, 81% hits | AID 652141, 2013; in the data active means inhibition above about 10%
An asterisk follows results filed as active; / = no result shown; + = active, no number. Unless noted, no stated cut-off is given here; in the data, active means inhibition above about 27%; inactive means the rest.

SMILES	BJeLR lethal	GDH-TPI counter-1	PrPC TRFRET	Mtb FBA inh	RecA splice inh	Mtb FBA inh conf	GDH-TPI counter-2
O=C(NCCc1c[nH]c2ccccc12)OCc1cn(Cc2cccc(F)c2F)nn1	/	/	11.0	/	/	/	/
O=C(Nc1nc2ncccn2c1-c1ccc(F)cc1)C1CC1	/	/	6.3	/	/	/	/
Cc1cc(=O)oc2cc(OCc3ccc(C(=O)N4CCN(c5ccccc5)CC4)cc3)ccc12	-13.7	6.2	-5.7	43.5*	2.3	121.5*	88.8*
COc1cccc2sc(Nc3nc(-c4ccccn4)cs3)nc12	36.7	23.3	/	1.8	-1.1	/	/
COc1ccc(OC)c(/C=N/NC(=O)CN2CCSCC2)c1	11.3	15.5	5.5	85.4*	-1.3	76.9*	66.4*
CN(C)c1ccc(-c2n[nH]c(=S)n2-c2ccccc2)cc1	-4.7	3.1	-0.3	23.0	-1.4	/	/
CCOc1cccc(/C=N/NC(=S)Nc2ccccc2[N+](=O)[O-])c1O	-8.2	8.6	-1.2	-5.2	-0.4	/	/
COC(=O)[C@]12C[C@H](CC(=O)NCc3cccc4ccccc34)C(=O)N(CCC3=CCCCC3)C1=C[C@H](C(C)C)O[C@@H]2C1CC1	/	/	-1.2	/	/	/	/
Cc1cc(C)n2cc(COc3ccccc3)nc2n1	3.0	7.0	-0.6	70.6*	-4.1	83.0*	60.9*
CS(=O)(=O)Cc1cc(Sc2ccccc2)nc(-c2ccncc2)n1	-9.5	1.9	4.4	33.9*	2.0	8.3	-3.8
CCc1ccc(S(=O)(=O)NCc2csc(C)n2)cc1	-6.3	7.3	5.5	34.0*	-2.4	1.1	-7.6
COc1ccc(C2CC(c3ccccc3OC(C)=O)=NN2C(C)=O)cc1 (stereo unspecified)	-4.7	14.7	11.8	49.9*	1.4	108.7*	74.8*
COP(=O)(O)C(COCCC(CC(C)C)NC(=O)OCc1ccccc1[N+](=O)[O-])NC(=O)OCc1ccccc1 (stereo unspecified)	/	/	-8.3	/	/	/	/
O=S1(=O)c2ccc(N3CC[C@H](O)C3)cc2OCCCN1C1CC1	/	/	0.0	/	/	/	/
c1ccc(N2CC3CCc4ccccc4C3=N2)cc1 (stereo unspecified)	2.0	5.4	6.7	58.2*	/	46.3*	31.4*
COc1ccccc1Oc1coc2c(CN3CCOCC3)c(O)ccc2c1=O	5.4	7.5	-14.0	80.2*	-9.0	+	155.9*
O=C(CNc1cccc2ccccc12)c1ccc([N+](=O)[O-])cc1	-8.0	0.8	-11.1	27.9*	5.8	55.8*	36.1*
CCOC(=O)N1CCN(C(=O)c2cccn3c(=O)c4sccc4nc23)CC1	/	53.3*	-13.9	66.1*	/	9.1	-5.8
COC(=O)c1ccccc1NC(=O)c1nc(S(=O)(=O)Cc2ccccc2)ncc1Cl	11.4	2.6	-3.6	-0.7	2.4	/	/
CCc1cc(=O)oc2cc(OCC(=O)N3CCC(C(=O)O)CC3)ccc12	-14.4	5.9	9.2	27.1*	-2.5	73.7*	70.9*
CCOC(=O)c1ccc(-c2ccc3c(=O)c4ccccc4n(C)c3c2)cc1F	-4.0	13.2	-7.8	57.1*	-8.7	132.7*	116.7*
O=c1ccc2ccc(O[C@@H]3O[C@H](CO)[C@@H](O)[C@H](O)[C@H]3O)c(O)c2o1	/	26.1	-8.6	6.3	/	/	/
CCOC(=O)CC[C@@H]1CC[C@]2(CCCN(C(=O)c3ccc4ccccc4n3)C2)O1	/	/	-2.2	/	/	/	/
CC(NC(=O)c1ccccc1O)c1ccccc1 (stereo unspecified)	-4.0	5.0	-0.1	40.6*	3.0	156.5*	121.9*
COc1ccc(CNC(=S)OC2CCC23CCC(c2ccccc2)CC3)cc1 (stereo unspecified)	/	/	16.9	/	/	/	/
SMILES	BJeLR lethal	GDH-TPI counter-1	PrPC TRFRET	Mtb FBA inh	RecA splice inh	Mtb FBA inh conf	GDH-TPI counter-2
CCOc1cc(S(=O)(=O)NCc2ccco2)c(OCC)cc1-n1cnnn1	-1.3	7.8	1.2	30.1*	-3.3	63.0*	45.3*
COC(=O)C1CN(Cc2cn(CCOC(C)=O)nn2)CCS(=O)(=O)N1Cc1ccc(F)cc1 (stereo unspecified)	/	/	-1.7	/	/	/	/
CCCCCCCCN1C(=O)[C@@H](CC(=O)NCCc2ccccc2OC)C[C@@]2(C(=O)OC)C1=C[C@H](C(C)(C)C)O[C@@H]2C	/	/	-4.2	/	/	/	/
Nc1ccc2nn(-c3ccc(F)cc3)nc2c1	-5.3	17.3	-8.2	37.2*	-14.8	62.0*	51.5*
COc1cc2c3nnc(-c4ccccc4)c-3cn(Cc3ccc(F)cc3)c2cc1OC	1.5	13.0	-11.4	31.8*	-124.2	127.3*	93.6*
CCCN1C(=O)c2ccccc2NC1c1ccc(Cl)c(Cl)c1 (stereo unspecified)	8.7	9.3	2.2	59.5*	7.7	104.2*	107.4*
Cc1cccc(Cn2cc(COC(=O)N3CCOCC3)nn2)c1	/	/	-7.3	/	/	/	/
Cc1csc2ncc(C(=O)NCc3ccccc3Cl)c(=O)n12	1.4	11.1	7.0	49.0*	2.2	107.2*	112.1*
CCCC(=O)Nc1ccc2c(c1)nc1n2CCN(C2CCCCC2)C1	/	4.9	9.4	63.5*	-5.5	193.9*	177.7*
Cc1ccc(OCCOc2ccc(Cl)cc2Cl)c(Br)n1	/	/	9.4	/	/	/	/
CCCCNS(=O)(=O)/C=C/c1cc2c(cc1CNC(=O)OC(C)(C)C)OCO2	/	/	0.3	/	/	/	/
COc1cc(C2C(C#N)=C(N)Oc3n[nH]c(-c4ccncc4)c32)cc(OC)c1OC (stereo unspecified)	5.7	3.7	-0.7	2.2	-3.9	/	/
O=S(=O)(c1ccc(Br)s1)N1CCC(c2nc3ccccc3o2)CC1	/	/	-8.0	/	/	/	/
N#CC1(C#N)C(c2ccccc2)OC23CCCCCC2C1(C#N)C(=N)O3 (stereo unspecified)	-9.0	2.2	-0.9	40.9*	-58.1	40.4*	33.9*
COc1ccccc1-c1nc(C#N)c(N2CCc3ccccc3C2)o1	-5.5	14.1	1.2	105.6*	-1.6	-4.8	-5.2
CC(C)C(=O)NNC(=O)CSc1nc(C2CCCCC2)nc2ccccc12	2.6	2.1	3.4	5.2	-1.3	/	/
O=C(COc1ccc2c3c(c(=O)oc2c1)CCC3)N1CCCC1	-6.6	5.5	6.1	25.8	2.5	/	/
O=C(NCCN1CCOCC1)c1cc(-c2ccc(Cl)s2)nc2ccccc12	-15.1	21.1	-11.1	92.6*	-3.2	148.4*	116.0*

Screens as filed in PubChem BioAssay.
